Bioassay records deposited in PubChem BioAssay by National Center for Advancing Translational Sciences (NCATS).
Nrf2 block: inhibitors of Nrf2 signaling | A549 ARE-Fluc reporter, luciferase luminescence, 18-24 h | Potency, µM (series often up to 46 µM), inactives show at the highest dose activity change, negative = inhibition, usual class: inhibitors | 360,000 tested, 2.1% active | AID 504444; note: % is set by controls: 0 for no effect and ±100 for the full control effect; nearly all actives have a fitted effect of over 60% in size
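Concentration-response testing used A549 ARE_Fluc cells at 5000 cells/well. Following an 18-24 h compound incubation, viability was read by fluorescence (Ex 405/Em 525) and luciferase output by luminescence.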
Nrf2 ARE act: Nrf2 pathway activation. AREc32 ARE-luciferase reporter (MCF7-derived line), luminescence, 24 h. 410,000 tested, 0.31% active. Potency, µM (top dose mostly 46.1 µM), without a hit: top-dose activation, hits mostly activators; note: % of control where 0% means no effect; nearly all actives have a fitted effect of over 65% in size
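Luciferase luminescence (Steady-Glo, 30 min at room temperature) served as the read-out of ARE activation in AREc32 cells treated with compounds for 24 hr at 37 deg C.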
ELG1 repair inh: ELG1-dependent DNA repair inhibition; HEK293T ELG1-luciferase reporter, luminescence, 16 h; DNA damage induced by 5-fluorouridine; Potency, µM (titrated, usually from 46.1 µM), without a hit: at the highest dose activity change, negative = inhibition, most hits filed as inhibitors; 330,000 tested, 2.3% active; note: % is set by controls: 0 for no effect and ±100 for the full control effect; nearly all actives have a fitted effect of over 55% in size
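HEK293T cells expressing luciferase-tagged ELG1 (2,000/well) received 5-Fluorouridine plus compound or DMSO for 16 hr at 37 °C. Luciferase was read by ONE-Glo luminescence after 30 min at room temperature.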
A549 tox: kills or reduces viability of A549 cells in Nrf2 counter-screen. A549 ARE-Fluc cells, CellTiter-Fluor viability, 18-24 h. Potency, µM (doses to about 46 µM), without a hit: at the highest dose activity change, negative = cytotoxicity, most hits filed as inhibitors. 390,000 tested, 0.16% active. AID 504648; note: % is set by controls: 0 for no effect and ±100 for the full control effect
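Cytotoxicity counterscreen: CellTiter-Fluor fluorescence was measured in A549 ARE_Fluc cells after 18-24 h of compound exposure in a concentration series. The subsequent BugLite luminescent read reports ARE-luciferase activity.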
Numbers without * were called inactive; u = inconclusive; x = no result given. Rows were chosen to be rich in hits. Some 3.7% of all compounds tested hit in one or more screens of this group. Calls come from the whole dose curve; as a rule, active = well fitted curve in the direction sought with a large enough effect; inconclusive = small, poorly fitted or top-dose-only effect, or another doubt; inactive = no such curve, though single readings can be large; an effect the other way counts as inactive or inconclusive. Potency is the fitted concentration of half-maximal effect.

SMILES	Nrf2 block	Nrf2 ARE act	ELG1 repair inh	A549 tox
CCOC(=O)c1[nH]c(CN2CCN(c3ccc(OC)cc3)CC2)c(C(=O)OCC)c1C	-16%	2%	18µM*	0%
CN1CCc2c(OCC(=O)N3CCC(Cc4ccccc4)CC3)cccc2C1=O	u	2%	9.2µM*	-14%
COc1cc2c(cc1NC(=O)CSc1nnc(Cc3cccs3)n1Cc1ccco1)oc1ccccc12	x	5%	23µM*	u
COc1ccc(-c2c[n+](CC(=O)OC3CC(C)CCC3C(C)C)c3n2CCC3)cc1 (stereo not given)	u	0%	u	-12%
CC(=O)Nc1nonc1-c1nnc(SCC(=O)Nc2c(C)cccc2C)n1-c1ccccc1	-6%	-1%	x	0%
COc1ccc(-c2cc(C(F)(F)F)n3ncc(C(=O)N4CCc5ccccc5C4)c3n2)cc1	-20%	2%	12µM*	-1%
CSc1nnc(NC(=O)c2ccc(S(=O)(=O)N(C)C)cc2)s1	u	2%	u	-7%
COCCn1c(Cc2ccccc2)nnc1SCC(=O)NC1CC1	-27%	0%	28%	8%
O=C(NCCOc1ccccc1F)c1cccc(S(=O)(=O)N2CCN(c3ccccc3)CC2)c1	4.6µM*	2%	u	-7%
CCOC(=O)c1noc2ncnc(Nc3cccc(OC)c3)c12	-23%	1%	x	-1%
Cc1cc(=O)oc2cc(OCc3ccc(C(=O)N4CCN(c5ccccc5)CC4)cc3)ccc12	18µM*	5%	u	-8%
O=C(COc1ccccc1[N+](=O)[O-])Nc1ccc(N2CCN(C(=O)c3cccs3)CC2)cc1	5.8µM*	3%	18µM*	-13%
COc1ccc(NS(=O)(=O)c2ccc3c(c2)C(C(C)C)C(=O)N3)cc1 (stereo not given)	u	-1%	x	-1%
COc1ccccc1NS(=O)(=O)c1ccc(C(=O)N2CCCCCC2)cc1	10µM*	2%	u	-10%
COc1cccc(C2=CC(=O)C[C@H](c3ccc(Cl)cc3)C2)c1OC	8%	0%	21µM*	-2%
Cc1cccc(N2CCN(C(=O)CCn3c(=S)[nH]c4cc5c(cc4c3=O)OCO5)CC2C)c1 (stereo not given)	u	-1%	10µM*	-12%
O=C(Nc1ccc2c(c1)OCCO2)c1ccc2ccccc2n1	u	7.9µM*	u	-10%
O=C(CC1CCCCC1)N1CCCC(c2nc(-c3ccc(S(=O)(=O)N4CCCC4)cc3)no2)C1 (stereo not given)	u	2%	u	-3%
CNC(=S)N1CCN(S(=O)(=O)c2ccc3ccccc3c2)CC1	23µM*	2%	2%	2%
Cc1cccn2c(=O)c(/C=C(\C#N)C(=O)NCc3ccco3)c(N3CCCCC3)nc12	u	0%	18µM*	u
CCc1ccc(/C=C2\SC(=S)N(CCC(=O)NCCCN3CCOCC3)C2=O)cc1	u	25%	7%	u
Cc1nn(-c2ccccc2)c(N2CCCC2)c1/C=N/Nc1ccc(S(=O)(=O)Nc2ccccc2)cc1[N+](=O)[O-]	8.2µM*	0%	-31%	u
Cc1cc(C)nc(NS(=O)(=O)c2ccc(NC(=O)c3snnc3C)cc2)n1	3%	0%	u	0%
CCCNS(=O)(=O)c1ccc(CCC(=O)Nc2ccc3c(c2)OCCO3)cc1	-21%	8%	-2%	0%
CCCNS(=O)(=O)c1cccc(C(=O)NC2CCCc3ccccc32)c1 (stereo not given)	16µM*	2%	-29%	u
SMILES	Nrf2 block	Nrf2 ARE act	ELG1 repair inh	A549 tox
COc1cc2c(cc1OC)C(COc1ccc([N+](=O)[O-])cc1)N(C(C)=O)CC2 (stereo not given)	u	7%	8.2µM*	-3%
CCn1ccnc1CN1CCN(CCC(C)C)C(CCO)C1 (stereo not given)	11%	0%	8%	-1%
O=C(NC1CCCC1)c1sc(=S)n2c1[nH]c(=O)c1ccccc12	16µM*	2%	u	u
Cc1nc(SCC(=O)c2cccs2)c2oc3ccccc3c2n1	-13%	13%	u	-5%
CC(=O)Nc1ccc(NC(=O)C2CCC(N3C(=O)C4C5C=CC(C6CC56)C4C3=O)CC2)cc1 (stereo not given)	26µM*	0%	10%	-17%
COc1ccccc1CNC(=O)CN(CCc1ccccc1)S(C)(=O)=O	14%	0%	-26%	12%
O=C1CC(c2ccco2)CC(O)=C1C=Nc1cc(Cl)ccc1O (stereo not given)	u	10µM*	-16%	-8%
